Measurements reported in PubChem BioAssay AID720566 (Broad Institute, 2013).
Entries with a potency or affinity are not part of this list. Active and inactive are the calls of the source.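 How the source made its calls: active means in all runs, an absorbance decrease of 25% or more of the average positive control decrease; inconclusive means runs conflict, with both active and inactive results; inactive means all runs inactive, opposite-direction effects included.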

Target: Protein disulfide-isomerase A6 (Homo sapiens) (UniProt Q15084)
Assay: reduced insulin turbidity driven by ERp5 (PDIA6) – biochemical, absorbance 650 nm, cherry-picked samples, dose response (AID 720566);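 further: negative values mean less insulin aggregation so ERp5 inhibition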
Settings: Recombinant ERp5 insulin aggregation; series mostly up to 35 µM

Chain of Protein disulfide-isomerase A6 (Homo sapiens) (Q15084 whole entry, looked up): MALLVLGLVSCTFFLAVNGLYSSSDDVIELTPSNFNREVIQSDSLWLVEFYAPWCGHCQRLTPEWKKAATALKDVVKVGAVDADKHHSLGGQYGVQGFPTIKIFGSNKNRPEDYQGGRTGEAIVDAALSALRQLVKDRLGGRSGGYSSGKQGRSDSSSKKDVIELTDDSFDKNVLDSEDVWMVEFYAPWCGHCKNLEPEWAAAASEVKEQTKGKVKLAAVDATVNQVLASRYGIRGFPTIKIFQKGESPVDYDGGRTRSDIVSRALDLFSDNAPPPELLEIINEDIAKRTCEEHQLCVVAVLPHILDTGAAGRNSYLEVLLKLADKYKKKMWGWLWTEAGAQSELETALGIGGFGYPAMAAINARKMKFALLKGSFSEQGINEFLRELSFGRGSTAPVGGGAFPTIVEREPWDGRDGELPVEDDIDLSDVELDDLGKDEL

outcome, inactive:
CC(C)C#Cc1cnc2c(c1)C(=O)N([C@@H](C)CO)C[C@@H](C)[C@H](CN(C)C(=O)c1ccccc1F)O2
O=C(Nc1ccncc1)C1CCN(S(=O)(=O)c2cccc(C(F)(F)F)c2)CC1
O=C(Nc1ccncc1)C1CC(=O)N(c2ccccc2)C1 (stereo not drawn)
Cc1ccc([C@H]2N[C@]3(CCCN(Cc4ccc(Cl)cc4)C3=O)[C@H]3C(=O)N(C)C(=O)[C@@H]23)cc1
C[C@H]1CN([C@@H](C)CO)C(=O)c2cc(-c3cccc(C#N)c3)cnc2O[C@@H]1CN(C)Cc1cncnc1
CCC[C@@H](CN1CCC[C@H]1CN1C(N)=NC[C@H]1CC(C)C)N1C[C@@H]([C@H](C)CC)N(CCCC2CCCC2)C1=N
COc1ccc(NC(=O)N(C)C[C@@H]2Oc3ccc(NC(=O)Nc4ccc(F)cc4)cc3CC(=O)N([C@@H](C)CO)C[C@@H]2C)cc1
CN(C)C(=O)C[C@H]1C[C@H]2c3cc(NS(C)(=O)=O)ccc3O[C@H]2[C@@H](CO)O1
C[C@@H]1CN([C@@H](C)CO)C(=O)Cc2cc(NC(=O)Cc3ccccc3)ccc2O[C@@H]1CN(C)C(=O)Nc1ccc(C(F)(F)F)cc1
COCC#Cc1cnc2c(c1)C(=O)N([C@@H](C)CO)C[C@H](C)[C@@H](CN(C)C(=O)NC1CCCC1)O2
O=C(C[C@H]1C[C@H]2c3cc(NC(=O)CC4CC4)ccc3O[C@H]2[C@@H](CO)O1)NCc1ccc(-c2ccccc2)cc1
Cc1cccc(S(=O)(=O)N(C)C[C@H]2OCc3cnnn3CCCC(=O)N([C@@H](C)CO)C[C@H]2C)c1
C[C@H]1CN([C@@H](C)CO)C(=O)CCCn2cc(nn2)CO[C@@H]1CN(C)Cc1cccc(C(F)(F)F)c1
O=C(Cc1ccc(NC(=O)C2CCCN(C(=O)C3CC3)C2)cc1)Nc1cccc(C(=O)N2CCCCC2)c1 (stereo not drawn)
O=C(COC(=O)CCc1nc2ccccc2c(=O)[nH]1)Nc1c(Cl)cccc1C(F)(F)F
COCC(=O)N1CC2(C1)CN(Cc1ccccc1F)[C@H](CO)c1[nH]c3cc(OC)ccc3c12
COc1ccc2c3c([nH]c2c1)[C@H](CO)N(C(=O)c1ccc(F)cc1)CC31CCN(C(=O)Nc2cccc(F)c2)CC1
CCCNC(=O)[C@H]1[C@H](CO)[C@H]2Cn3c(ccc(/C=C/c4ccccc4)c3=O)[C@@H]1N2C(C)=O
C[C@@H]1CN([C@@H](C)CO)S(=O)(=O)c2ccc(C#Cc3cccnc3)cc2O[C@H]1CN(C)C(=O)CN(C)C
COCC#Cc1cnc2c(c1)C(=O)N([C@H](C)CO)C[C@@H](C)[C@H](CN(C)C(=O)NC1CCCC1)O2
CC(C)C#Cc1ccc2c(c1)O[C@@H](CN(C)C(=O)C1CC1)[C@@H](C)CN([C@@H](C)CO)S2(=O)=O
COc1ccc(S(=O)(=O)N(C)C[C@@H]2Oc3ccc(NC(=O)c4ccncc4)cc3C(=O)N([C@H](C)CO)C[C@@H]2C)cc1
C[C@@H]1CN([C@@H](C)CO)C(=O)c2cccc(NS(=O)(=O)c3ccc(F)cc3)c2O[C@H]1CN(C)S(=O)(=O)c1ccccc1
CCC(=O)Nc1ccc2c(c1)C(=O)N(C)[C@H]1CC[C@@H](CC(=O)NCC3CC3)O[C@@H]1CO2
CN(C)C(=O)C[C@@H]1C[C@H]2c3cc(NS(C)(=O)=O)ccc3O[C@H]2[C@@H](CO)O1
COc1ccc(S(=O)(=O)Nc2ccc3c(c2)CC(=O)N([C@H](C)CO)C[C@H](C)[C@H](CN(C)C(=O)Nc2ccccc2)O3)cc1
CN(C)C(=O)C[C@H]1C[C@H]2c3cc(NS(C)(=O)=O)ccc3O[C@H]2[C@H](CO)O1
O=C(NN=c1c(=O)c2ccccc2c1=O)c1ccccc1
Cc1noc(C)c1NC(=O)N(C)C[C@H]1Oc2ccc(NC(=O)c3ccncc3)cc2C(=O)N([C@H](C)CO)C[C@@H]1C
CCC(=O)Nc1ccc2c(c1)OC[C@H](C)N(Cc1cccnc1)C[C@H](C)[C@H](OC)CN(C)C2=O
COc1ccc2c3c([nH]c2c1)[C@@H](CO)N(Cc1nccs1)CC31CN(C(=O)C2CCCC2)C1
O=C(N/N=C1\CCCc2ccccc21)c1ccccc1Cl
CN(CC(=O)Nc1ccc(F)c(F)c1F)C(=O)c1cc(-c2ccncc2)nc2ccccc12
